Measurements reported in PubChem BioAssay AID1159606 (Sanford-Burnham Center for Chemical Genomics, 2016).
The campaign covered roughly 360,000 compounds. About 7,300 (2%) were called active. Rule as the data show it: active = inhibition above about 50%; inactive = the rest. The full list was thinned out, with actives kept by preference.

Assay: inhibitors of TWEAK-Fn14 signaling, primary screen, luciferase reporter cells, uHTS (AID 1159606)
Settings: TWEAK-stimulated Fn14 reporter cells, luciferase luminescence, 8 h; at 10 µM; active compounds read high

| Compound | inhibition |
| --- | --- |
| CC(=O)c1cccc(NC(=S)N2CCN(S(C)(=O)=O)CC2)c1 | -22.1% (inactive) |
| O=S1(=O)CC(N2CCN(Cc3ccccc3F)CC2)CN1Cc1cn(Cc2ccccc2)nn1 (stereo not drawn) | 5.09% (inactive) |
| COc1ccc(/C=C/C(=O)c2ccc(NS(=O)(=O)c3ccc(C)cc3)cc2)cc1O | 60.9% (active) |
| Cc1csc(NC(=O)CSc2ccc(-c3ccc(F)cc3)nn2)n1 | -0.16% (inactive) |
| CCOC(=O)c1cccc(NC(=O)CN(c2ccc(C)cc2)S(=O)(=O)c2c(C)noc2C)c1 | 57.7% (active) |
| O=C(Nc1cc(C(F)(F)F)ccc1Cl)c1cc2nc3c(c(C(F)(F)F)n2n1)CCCC3 | 76.7% (active) |
| COc1cc2nnn(-c3ccncc3)c2cc1OC | 1.57% (inactive) |
| O=C1/C(=C\c2ccccc2Cl)SC(=S)N1CCC(=O)N1CCCc2ccccc21 | 3.74% (inactive) |
| COc1ccc(/C=C/C(=O)Nc2ccc(C)cc2)cc1S(=O)(=O)N1CCOCC1 | -4.91% (inactive) |
| COc1ccc(Oc2cn[nH]c2-c2ccc(OC)cc2O)cc1 | -3.87% (inactive) |
| CCCCCc1c(-c2ccc(OC)c(OC)c2)ncn1CCc1ccccc1OC | 62.6% (active) |
| CCOc1ccccc1Oc1cn[nH]c1-c1ccc(OC)cc1O | 33.5% (inactive) |
| Cc1oc2cc(Br)c(O)c(Br)c2c1C(=O)c1ccccc1 | -24.8% (inactive) |
| Cn1c(N)c(C(=O)COC(=O)c2ccccc2NCc2ccco2)c(=O)n(C)c1=O | 22.6% (inactive) |
| O=C(Nc1cccc(S(=O)(=O)N2CCCC2)c1)c1cncc(Br)c1 | 13.2% (inactive) |
| CCCCCCc1cc2cc(-c3nnc(-c4ccccc4)o3)c(=O)oc2cc1O | 69.9% (active) |
| CCC(C(=O)OC)n1cnc2scc(-c3ccc(C)cc3)c2c1=O (stereo not drawn) | 0.23% (inactive) |
| CCOC(=O)[C@]12CCC=C1N(Cc1ccco1)C(=O)[C@H](CC(=O)NCc1cccc(C(F)(F)F)c1)C2 | 11.1% (inactive) |
| O=S1(=O)CC(N2CCN(CCO)CC2)CN1C1CCCC1 (stereo not drawn) | 11.3% (inactive) |
| Cc1cc(Cl)ccc1NNC(=O)c1snnc1C | 78.6% (active) |
| CC1CCCC(C)N1C(=O)COC(=O)c1ccccc1C(=O)c1ccccc1 (stereo not drawn) | 3.29% (inactive) |
| Cc1ccc(NC(=O)Cc2nc(COC(=O)C(C)NS(=O)(=O)c3ccc(C)cc3)cs2)cc1 (stereo not drawn) | -7.54% (inactive) |
| Oc1c(CN2CCOCC2)ccc(CN2CCOCC2)c1O | 2.4% (inactive) |
| CC(C)Cn1cc(-c2cncc3nccn23)cn1 | 5.78% (inactive) |

| Compound | inhibition |
| --- | --- |
| CC(C)C[C@H](CO)Nc1nc(N(C)c2cccc(Cl)c2)c2ncn(C(C)C)c2n1 | -0.23% (inactive) |
| O=S(=O)(Nc1ccccc1N1CCOCC1)c1ccc(Cl)s1 | 4.55% (inactive) |
| CCCn1c(N)c(C(=O)CSc2nc3ccccc3c(=O)n2-c2ccc(OC)cc2)c(=O)[nH]c1=O | 2.25% (inactive) |
| COC(=O)c1ccc(NCc2cc(O)ccc2O)cc1 | 88.9% (active) |
| COc1ccc(NC(=O)C2C3CCC(O3)C2C(=O)O)cc1OC (stereo not drawn) | 2.27% (inactive) |
| CCOC(=O)[C@]12CCCC=C1N(Cc1ccc3c(c1)OCO3)C(=O)[C@H](CC(=O)N1CCN(C(=O)c3ccco3)CC1)C2 | 10.3% (inactive) |
| COc1ccc(-c2noc(CNC(=O)C(C)Oc3ccccc3)n2)cc1 (stereo not drawn) | -2.29% (inactive) |
| Cc1ccc(-c2nc3ccc(Br)cn3c2Cc2ccccc2C(F)(F)F)cc1 | 5.76% (inactive) |
| Cc1ccc2cc(C)c(N3CCN(c4ccc(F)cc4)CC3)nc2c1 | 8.39% (inactive) |
| Cc1ccc(OCCCC(=O)N2CCOCC2)c(C)c1 | -41.6% (inactive) |
| O=C(COC(=O)C1CCN(S(=O)(=O)c2ccc3c(c2)OCCO3)CC1)Nc1ccccc1OC(F)F | -22.5% (inactive) |
| C=CCn1c(C)cc(C(=O)CN2C(=O)c3ccccc3C2=O)c1C | 63.3% (active) |
| COc1ccc(CC(=O)NC2CCSc3ccccc32)cc1OC (stereo not drawn) | 2.41% (inactive) |
| Cc1nc(N)nc(Cl)c1CCC1OCCO1 | -6.2% (inactive) |
| COc1cc(OC)cc(C2=Cc3ccccc3C(CC(=O)c3ccco3)N2c2ccc(-c3cnc(OC)nc3)cc2)c1 (stereo not drawn) | 16.7% (inactive) |
| COc1ccc(CNc2nnnn2C)cc1 | 2.29% (inactive) |
| CC(C)NC(=O)Nc1cccc2c1O[C@@H](CN(C)S(=O)(=O)c1ccc(F)cc1)[C@@H](C)CN([C@H](C)CO)C2=O | 3.62% (inactive) |
| CCCc1[nH]nc2c1C(C1CC=CCC1)C(C#N)=C(N)O2 (stereo not drawn) | 53.8% (active) |
| Cc1nn(Cc2ccc(F)cc2)c(C)c1NC(=O)c1noc2c1CCc1ccccc1-2 | 60.1% (active) |
| CCOC(=O)/C(=N\Nc1cc(Cl)ccc1Cl)N1CCN(C)CC1 | -34.9% (inactive) |
| O=[N+]([O-])c1ccc(S(=O)(=O)Nc2cccc(-c3ccc(N4CCCC4)nn3)c2)cc1 | -10.7% (inactive) |
| CCn1c(SCC(=O)Nc2cc(C)c(Cl)cc2OC)nnc1-c1ccco1 | -18.4% (inactive) |
| CC(=O)c1c(C)oc2ccc(NS(=O)(=O)c3ccc(C(=O)O)cc3)cc12 | 3.85% (inactive) |
| O=C(COC(=O)CCc1nc2ccccc2c(=O)[nH]1)Nc1ccc(N2CCOCC2)cc1 | -0.73% (inactive) |

| Compound | inhibition |
| --- | --- |
| FC(F)(F)Oc1ccc(-c2cn3cccnc3n2)cc1 | -15.1% (inactive) |
| COc1cccc(CNc2nc(NCc3ccccc3OC)nc3ccsc23)c1 | 63.1% (active) |
| Cc1ccc(-n2nc3cc(C)c(NC(=O)c4cccnc4)cc3n2)cc1 | 8.31% (inactive) |
| COc1cccc(N2CCN(C(=O)Nc3ccc4c(c3)NC(=O)CO4)CC2)c1 | 8.92% (inactive) |
| CCNc1nc(SCCOc2ccccc2)nc(N(C)C)n1 | -28.5% (inactive) |
| CCc1ccccc1OCC(=O)Nc1nnc(C2CC2)s1 | -23.1% (inactive) |
| O=S(=O)(Nc1ccc(OC(F)(F)F)cc1)c1cccc2nonc12 | -6.65% (inactive) |
| O=C(Nc1ccc2c(c1)OCCO2)C(C1CC1)N1CCC(Cc2ccccc2)CC1 (stereo not drawn) | -6.47% (inactive) |
| Cc1cc(OCCOc2cccc3cccnc23)c(C)cc1Cl | -15.2% (inactive) |
| CC(C)C1Cc2[nH][nH]c(=O)c2C(c2ccc(Cl)cc2)O1 (stereo not drawn) | -23.3% (inactive) |
| N#Cc1ccc(OCC(=O)Nc2nc(-c3ccccn3)cs2)cc1 | -7.26% (inactive) |
| O=c1ccc2c(-c3ccccc3S(=O)(=O)O)c3ccc(O)c(O)c3oc-2c1O | 78% (active) |
| CCc1ccccc1NC(=O)c1cc(-c2ccc3c(c2)OCO3)on1 | -6.05% (inactive) |
| CC(=O)c1c(C)[nH]c(C(=O)COC(=O)c2cccs2)c1C | -16.3% (inactive) |
| CN1CCN(C(=O)CCc2ncc(C(F)(F)F)cc2Cl)CC1 | -4.72% (inactive) |
| O=C1N/C(=C/c2cccn2-c2ccccc2)C(=O)N1c1cccc(Cl)c1 | 62.3% (active) |
| O=C(Cc1ccc(Cl)cc1)NCc1nc(-c2ccccc2)no1 | -18% (inactive) |
| Cc1ccc(S(=O)(=O)N(CC(=O)Nc2cccc([N+](=O)[O-])c2)Cc2ccc(Cl)cc2)cc1 | 51.2% (active) |
| Cc1ccc(NC(=O)Nc2ccc3oc(C)nc3c2)cc1 | -4.94% (inactive) |
| CCCS(=O)(=O)Nc1ccc(-c2cn3c(n2)SCC3)cc1 | -17.6% (inactive) |
| CSc1ccc(/C=C2\NC(=O)NC2=O)cc1 | -11.1% (inactive) |
| CCN(CC)C(=O)c1nc[nH]c1C(=O)N(C)Cc1ccccc1 | 6.48% (inactive) |
| CCCCc1cc(=O)oc2c(C)c(OCC(=O)N3CCC(C(N)=O)CC3)ccc12 | -5.28% (inactive) |
| COC(=O)C1(C)CC1(c1ccccc1)c1ccccc1 (stereo not drawn) | 7.44% (inactive) |

| Compound | inhibition |
| --- | --- |
| O=S(=O)([N-]c1nc2ccccc2nc1-[n+]1ccc(Cc2ccccc2)cc1)c1ccc(Br)s1 | 101% (active) |
| CC1(C)OC(=O)C2=C(C[C@@H](C3CCCCC3)O[C@@H]2c2ccc(Cl)cc2)O1 | -5.53% (inactive) |
| O=[N+]([O-])c1c(NCCO)cc(Sc2nc3ccccc3s2)c2nonc12 | 9.76% (inactive) |
| N#Cc1cccc(NC(=O)c2cc(C3CCCCN3C(=O)CCc3ccccc3)on2)c1 (stereo not drawn) | 26.1% (inactive) |
| O=C(NCc1cccnc1)c1cc(C2CCCN(C(=O)CCCc3ccccc3)C2)on1 (stereo not drawn) | 0.68% (inactive) |
| CC1CCN(C(=O)c2cccc(S(=O)(=O)N3CCCc4ccccc43)c2)CC1 | -0.65% (inactive) |
| CC(=O)N1c2ccc(S(=O)(=O)N3CCC(C(=O)N4CCN(c5ccccc5)CC4)CC3)cc2CC1C (stereo not drawn) | -8.65% (inactive) |
| O=C(Nc1nc2ccc([N+](=O)[O-])cc2s1)c1ccc(S(=O)(=O)N2CCCc3ccccc32)cc1 | 64.6% (active) |
| CCOC(=O)/C(=C\c1ccc([N+](=O)[O-])cc1)C(=O)c1cc(C(C)=O)c(Nc2ccccc2)s1 | 104% (active) |
| CCOC(=O)CCP(=O)(O)C(O)(c1ccccc1)c1ccccc1 | -6.25% (inactive) |
| CC(C)C[C@@H](N)c1nnc(SCC(=O)c2ccc(Cl)cc2)o1 | 58.5% (active) |
| CCCCNC(=O)Cn1nc(C)c(S(=O)(=O)N2CCOCC2)c1C | 10.8% (inactive) |
| CCOC(=O)C1CCCCN1Cc1ccc(OC)c(OC)c1OC (stereo not drawn) | -2.28% (inactive) |
| COc1ccccc1NS(=O)(=O)c1ccc(C(=O)N2CCN(c3ccccc3O)CC2)cc1 | 9.79% (inactive) |
| COc1ccccc1CNC(=O)C1CCN(S(=O)(=O)c2ccc3c(c2)OCCO3)CC1 | 10.5% (inactive) |
| C=CCn1c(CNS(=O)(=O)c2ccc(Br)cc2)nnc1SC | 8.19% (inactive) |
| CC12CCC(=O)C=C1CCC1C2C(O)CC2(C)C1CCC2(O)C(O)CO (stereo not drawn) | 8.15% (inactive) |
| COc1ccc(CNC(=O)c2c[nH]c3c(OC)cc(OC)cc3c2=O)cc1 | -46.6% (inactive) |
| Nc1nc2c(Br)ccc(Br)c2cc1C(=O)NCCc1ccccc1 | 14.3% (inactive) |
| COc1ccc(CNC(=O)C[C@H]2C[C@H](C(=O)N3CCOCC3)[C@@]3(CCC4CCCC4)c4[nH]c5ccc(Cl)cc5c4CCN3C2=O)cc1OC | 60.6% (active) |
| CC(NC(=O)CN1CCN(Cc2ccc(Cl)cc2)C1=O)c1ccc2c(c1)OCCO2 (stereo not drawn) | 13.5% (inactive) |
